Screen size: about 5,500 compounds; about 2,000 (36%) were called active. Inconclusive results (about 18%) are left out. Cut-off read from the data, not from the text of the source: active = normalized growth mostly below about 0.91 (no sharp cut-off); inconclusive = no clear call, values can overlap the other calls; inactive = mostly above about 0.92. The list shows a part of the results.
Experiment: chemical genetic growth profiling, strain panel (AID 1159580);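 note: tested at 20 µM; growth read once vehicle control cultures reached saturation at 30 °C; 1 = growth at the plate median or of vehicle wells; lower values mean less growth of the strain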
Settings: S. cerevisiae deletion strains, growth OD
[1] = locus YAL013W, strain DEP1, stronger effect = lower value
[2] = locus YJR075W, strain HOC1, stronger effect = lower value
[3] = locus YMR263W, strain SAP30, stronger effect = lower value
[4] = locus YNL153C, strain GIM3, stronger effect = lower value
[5] = locus YNL322C, strain KRE1, stronger effect = lower value
[6] = locus YPL055C, strain LGE1, stronger effect = lower value

Measured: normalized growth

CCN1CCCC1CNC(=O)c1cc(S(N)(=O)=O)ccc1OC (stereo unspecified)
inactive: [1] 0.972 | locus YAL040C, strain CLN3, stronger effect = lower value 0.955 | locus YCL061C, strain MRC1 (second series), stronger effect = lower value 0.984 | locus YDR363W, strain ESC2, stronger effect = lower value 0.962 | locus YER002W, strain NOP16, stronger effect = lower value 0.969 | [2] 0.973 | [3] 0.98 | locus YMR307W, strain GAS1, stronger effect = lower value 1.02 | [4] 1.02 | locus YNL175C, strain NOP13, stronger effect = lower value 0.978 | locus YNL197C, strain WHI3, stronger effect = lower value 0.977 | locus YNL224C, strain SQS1, stronger effect = lower value 0.992 | [5] 0.974 | locus YOR083W, strain WHI5 (second series), stronger effect = lower value 0.963 | [6] 0.993

CC(=O)Nc1ccc(S(=O)(=O)Nc2c(C)n(C)n(-c3ccccc3)c2=O)cc1
inactive: [1] 0.999 | locus YBR229C, strain ROT2, stronger effect = lower value 0.947 | locus YCL061C, strain MRC1, stronger effect = lower value 1.02 | locus YDL101C, strain DUN1, stronger effect = lower value 1.04 | locus YDR150W, strain NUM1, stronger effect = lower value 1.04 | locus YEL061C, strain CIN8, stronger effect = lower value 0.995 | locus YGR078C, strain PAC10, stronger effect = lower value 1.02 | locus YHR030C, strain SLT2, stronger effect = lower value 1.11 | locus YHR087W, strain rtc3, stronger effect = lower value 0.974 | locus YJR043C, strain POL32, stronger effect = lower value 1.02 | [2] 0.996 | locus YKL190W, strain CNB1, stronger effect = lower value 1.01 | locus YLR039C, strain RIC1, stronger effect = lower value 1.02 | locus YLR058C, strain SHM2 (second series), stronger effect = lower value 0.995 | locus YLR085C, strain ARP6, stronger effect = lower value 0.999 | locus YLR262C, strain YPT6, stronger effect = lower value 1 | locus YML094W, strain GIM5, stronger effect = lower value 1.01 | locus YMR219W, strain ESC1, stronger effect = lower value 1.01 | [3] 1.01 | [4] 1.06 | locus YNL298W, strain CLA4 (second series), stronger effect = lower value 1 | [5] 1.01 | locus YNR030W, strain Alg12, stronger effect = lower value 1 | [6] 0.974 | locus YPL241C, strain CIN2, stronger effect = lower value 0.987 | locus YPR135W, strain CTF4, stronger effect = lower value 1.07

Reference: PubChem BioAssay AID1159580 (chemical genetic matrix, 2015)
